Screening results: PubChem, National Center for Advancing Translational Sciences (NCATS)
AmpC no deterg – AmpC beta-lactamase inhibition without detergent. AmpC nitrocefin hydrolysis, absorbance 480 nm, 0.0001% Triton. Potency, µM (doses to about 57.1 µM), usual class: inhibitors. 330,000 tested, 0.52% active; further: nearly all actives have a fitted effect of over 20% in size
Target sequence (P00811 whole entry, looked up): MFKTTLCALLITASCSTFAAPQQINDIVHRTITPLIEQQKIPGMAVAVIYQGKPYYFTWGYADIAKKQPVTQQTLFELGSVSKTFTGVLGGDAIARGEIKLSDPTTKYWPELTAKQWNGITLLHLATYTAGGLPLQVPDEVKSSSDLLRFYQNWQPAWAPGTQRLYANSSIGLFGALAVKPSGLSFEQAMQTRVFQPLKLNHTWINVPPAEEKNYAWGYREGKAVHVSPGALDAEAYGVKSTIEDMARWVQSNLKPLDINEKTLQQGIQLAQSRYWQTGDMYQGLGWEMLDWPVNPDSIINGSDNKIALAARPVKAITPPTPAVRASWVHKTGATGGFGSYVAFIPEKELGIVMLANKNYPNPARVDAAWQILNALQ
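20 mM phosphate pH 7.0 + 0.01% (detergent screen) or 0.0001% Triton X-100; 5.3 nM AmpC reagent; cpd preinc 15 min RT; nitrocefin (800 uM stock) to start; A480 q20 s × 4 min; Activity was normalised to no-enzyme and no-compound control wells.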
AmpC detergent – AmpC beta-lactamase inhibition with detergent present. P00811. AmpC hydrolysis of nitrocefin, absorbance 480 nm, 0.01% Triton. Potency, µM (series often up to 114 µM), hits mostly inhibitors. 370,000 tested, 0.041% active; further: nearly all actives have a fitted effect of over 25% in size
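AmpC (5.3 nM in the dispensed reagent) in 20 mM phosphate pH 7.0 with 0.01% (detergent screen) or 0.0001% Triton X-100 was preincubated with compounds for 15 min at room temperature. Nitrocefin was then added from an 800 uM solution, and hydrolysis was followed at 480 nm.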
Pf growth 48h – inhibits P. falciparum growth in the first generation, 48 h; P. falciparum luciferase growth in erythrocytes, 48 h; Potency, µM (doses to about 28.7 µM), most hits filed as inhibitors; 310,000 tested, 5.9% active
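First compound was added to culture medium, then infected red cells at 0.1% parasitemia and 2% hematocrit (final). After incubation at 37 C under 5% CO2, luciferase detection reagent was dispensed and light output recorded.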
Sm TGR inh – S. mansoni TGR enzyme inhibition; Q962Y6; Potency, µM (series often up to 114 µM), actives largely listed as inhibitors; 360,000 tested, 3% active; purified TGR, DTNB reduction, TNB absorbance 405 nm; further: nearly all actives have a fitted effect of over 60% in size
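Kinetic colorimetric format: TGR-catalysed, NADPH-driven DTNB reduction monitored via TNB absorbance. Enzyme dispensed at 20 nM; compound exposure 15 min at room temperature before reaction start.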
Pf growth 96h – P. falciparum growth inhibition at 96 hours; P. falciparum luciferase reporter growth, 96 h; Potency, µM (highest dose often 28.7 µM), usual class: inhibitors; 320,000 tested, 6.9% active; AID 504834
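Readout is luminescence from an integrated firefly luciferase in P. falciparum. Red cells, 2% hematocrit and 0.05% parasitemia final, were cultured with compound through two parasite generations (96 hours) at 37 C, 5% CO2.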
SARS PLpro yeast – SARS-CoV PLP inhibition in yeast; AID 485353; S. cerevisiae expressing SARS-CoV PLpro, growth rescue; Potency, µM (top dose mostly 32.9 µM), hits mostly activators; 330,000 tested, 0.19% active; calls by dose curve; further: nearly all actives have a fitted effect of over 55% in size
Each line names hits and unclear results; the compound was inactive in the other large screens. Sampled rows, rich in hits. Any-hit rate of the full collection: about 12%. Unless noted, the call rests on the fitted dose curve; in most records, active means well fitted curve in the direction sought with a large enough effect; inconclusive means small, poorly fitted or top-dose-only effect, or another doubt; inactive means no such curve, though single readings can be large; an effect the other way counts as inactive or inconclusive.

Cc1ccc(NCc2cc3cc4c(cc3n(CC(=O)Nc3ccc(C)cc3)c2=O)OCCO4)cc1	Sm TGR inh 44.7µM (no result: AmpC no deterg, Pf growth 48h, Pf growth 96h, SARS PLpro yeast)
CC[n+]1cc(-c2ccccc2)nc(N2CCOCC2)n1	Pf growth 48h 2.33µM
Cc1cccc(N(Cc2ccccc2)C(=O)CCl)c1	Pf growth 48h inconclusive, Sm TGR inh 14µM, Pf growth 96h inconclusive
Cc1cc2c(c(=O)o1)C1O[C@](CCCCN3C(=O)c4ccccc4C3=O)(Cc3cc(C#N)ccc31)O2	AmpC no deterg inconclusive, AmpC detergent inconclusive, Pf growth 48h inconclusive, Pf growth 96h inconclusive
Cc1ccc(C2CC(c3ccco3)n3ncnc3N2)cc1 (stereo unspecified)	none (no result: Pf growth 48h)
O=C(N/N=C/c1ccccn1)c1cc(C2CC2)nc2ccccc12	Pf growth 96h inconclusive
COc1ccc(CNc2oc(/C=C/c3cc(OC)c(OC)c(OC)c3)nc2C#N)cc1	none (no result: AmpC no deterg, Pf growth 48h, Pf growth 96h, SARS PLpro yeast)
CC[N+]1(C)[C@@H]2CC[C@H]1CC(OC(=O)[C@H]1CCC(C(=O)OC3C[C@H]4CC[C@@H](C3)[N+]4(C)CC)(c3ccccc3)c3ccccc31)C2 (stereo partly specified)	AmpC detergent inconclusive, Pf growth 48h 10µM, Sm TGR inh 50µM, Pf growth 96h 8.3µM (no result: SARS PLpro yeast)
COC(=O)CCCC1=CC2=C(c3ccccc3)C(=O)C(C)(OC(=O)C3CCCC3)C(=O)C2=CN1C1CCCCC1 (stereo unspecified)	Pf growth 48h 10.4µM, Sm TGR inh 20µM, Pf growth 96h inconclusive
CCC(C)N1CCC2(CC1)N=c1c(c3c4c5c(C)c(O)c3c(O)c1=NC(=O)C(C)=CC=C[C@H](C)[C@H](O)[C@@H](C)[C@@H](O)[C@@H](C)[C@H](OC(C)=O)[C@H](C)[C@@H](OC)C=CO[C@@](C)(O5)C4=O)N2 (stereo partly specified)	Pf growth 48h 9.3µM, Pf growth 96h inconclusive (no result: SARS PLpro yeast)
COc1ccccc1-n1c(-c2ccccc2)c[n+]2c1CCc1ccccc1-2	Pf growth 48h inconclusive, Pf growth 96h inconclusive
Cc1csc(N(C(=O)c2cccc(S(=O)(=O)N(C)C)c2)c2ccccc2)n1	Pf growth 96h 8.28µM
CCOC(=O)c1ccc(NC(=O)Nc2c(C)nn(C)c2C)cc1	Pf growth 96h 12µM
OCCC1CN(Cc2ccc(-n3cccn3)cc2)CCN1Cc1ccccc1 (stereo unspecified)	Pf growth 96h 8.3µM
COc1ccc(O)c(CN2CCN(CCCc3ccccc3)C(CCO)C2)c1 (stereo unspecified)	Pf growth 48h inconclusive, Pf growth 96h inconclusive
COc1cc(CCC(=O)N2CCN(c3ccc(N4CCOCC4)nn3)CC2)cc(OC)c1OC	AmpC detergent inconclusive, Pf growth 96h 7.38µM (no result: Pf growth 48h)
Cc1cc(C)c2nc(SCC(=O)Nc3ccc(S(=O)(=O)N4CCCC4)cc3)c(C)cc2c1	Pf growth 48h 9.3µM (no result: Pf growth 96h)
CC(Cl)C(=O)N1c2ccccc2CCc2ccccc21 (stereo unspecified)	AmpC detergent inconclusive, Pf growth 48h inconclusive, Pf growth 96h inconclusive
COc1cccc(C2CC(c3cccs3)=NN2C(=O)c2ccco2)c1O (stereo unspecified)	Pf growth 48h inconclusive, Pf growth 96h inconclusive
CC(C)N(C(=O)CSc1nc2ccccc2n1Cc1ccc(F)cc1)C(C)C	AmpC detergent inconclusive, Pf growth 48h 4.7µM
Cc1cccc(OCc2nc(C#N)c(NCCN(C)C)o2)c1	AmpC no deterg 2.24µM, Pf growth 96h inconclusive
Cc1ccc(S(=O)(=O)N2CCCN(C(=O)CNC(=O)c3cccc(C)c3)CC2)cc1	none
CCOC(=O)c1ccc(S(=O)(=O)N2CC(=O)Nc3ccccc32)cc1	none
CC(C)(C)c1cc(C(=S)N2CCCC2)cc(C(C)(C)C)c1O	Pf growth 48h inconclusive, Pf growth 96h 4.1µM
CC(Oc1ccc2c(c1)c1ccnc3c4ccccc4c(=O)n2c13)C(=O)NCCN1CCOCC1 (stereo unspecified)	AmpC detergent inconclusive, Pf growth 48h 4.7µM, Pf growth 96h 4.1µM
COc1cc(O)c(C(CCN2CCN(c3ccccc3)CC2)c2ccc(N(C)C)cc2)c(OC)c1 (stereo unspecified)	Pf growth 48h 0.828µM, Pf growth 96h 0.657µM
Cc1cc(-c2cc(C(=O)O)c3ccccc3n2)c(C)s1	Pf growth 96h 1.7µM (no result: Sm TGR inh)
